Source: PubChem BioAssay (National Center for Advancing Translational Sciences (NCATS))
SW480 rereplic: inducers of DNA re-replication in SW480 colon cancer cells; SW480 DNA re-replication, Hoechst DNA content imaging, 48 h; Potency, µM (series often up to 46.1 µM), without a hit: top-dose re-replication activation, usual class: activators; actives 1.8% (n = 340,000); further: potency means the concentration at half of the fitted maximal effect; % of control where 0% means no effect; nearly all actives have a fitted effect of over 55% in size
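250 cells/well; 23 nL cpd via pin tool; 48 hr, 37 C, 5% CO2; Hoechst 40 min; imager read of total nuclear intensity, ex 405/em 500-530 nm.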
KB-3-1 cytotox: kills parental KB-3-1 adenocarcinoma cells; Potency, µM (doses to about 46.1 µM), hits mostly cytotoxic; KB-3-1 viability, CellTiter-Glo ATP luminescence, 72 h; actives 1.4% (n = 400,000); AID 1347075; further: potency means the concentration at half of the fitted maximal effect; on the % scale 0 is the no-effect control and ±100 the full control effect; nearly all actives have a fitted effect of over 60% in size
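Cytotoxicity in the drug-sensitive parental line KB-3-1 was scored as loss of CellTiter-Glo luminescence following 72 h incubation with compound. Values come from curve fitting of normalized concentration-response data.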
D3 ag: activates the human D3 dopamine receptor; actives 0.58% (n = 410,000); D3R DiscoveRx beta-arrestin cells, luminescence, 90 min; AID 652048; max activation, %; in the data active means max activation above about 30%; further: 0% is about no effect
Target sequence (P35462 whole entry, looked up): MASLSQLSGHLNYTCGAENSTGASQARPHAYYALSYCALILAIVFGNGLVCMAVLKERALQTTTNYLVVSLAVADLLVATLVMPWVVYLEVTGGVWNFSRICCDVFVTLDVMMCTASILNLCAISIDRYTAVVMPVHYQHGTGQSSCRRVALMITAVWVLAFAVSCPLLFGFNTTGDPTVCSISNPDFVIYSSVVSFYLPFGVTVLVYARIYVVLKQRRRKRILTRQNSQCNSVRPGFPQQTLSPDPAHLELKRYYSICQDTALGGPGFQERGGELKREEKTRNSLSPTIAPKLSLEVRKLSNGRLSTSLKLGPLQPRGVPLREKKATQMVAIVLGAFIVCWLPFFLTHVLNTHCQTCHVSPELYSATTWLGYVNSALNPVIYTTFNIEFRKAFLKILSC
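Agonist mode: compounds and dopamine controls were applied to plated cells for 90 min at 37 degrees C after an overnight attachment at 1500 cells/well. Luminescent read-out followed 30 - 60 minutes at room temperature with DiscoveRx detection reagent.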
MCF10A rerep: DNA re-replication induction in MCF 10a cells | MCF 10A DNA re-replication, Hoechst nuclear intensity, 48 h | Potency, µM (series often up to 46.1 µM), for inactives: at the highest dose activity, positive = re-replication, hits mostly activators | actives 2.9% (n = 350,000); further: potency means the concentration at half of the fitted maximal effect; % of control where 0% means no effect; nearly all actives have a fitted effect of over 50% in size
KB-V1 MDR tox: KB-V1 MDR subline cytotoxicity; KB-V1 MDR cells viability, CellTiter-Glo, 72 h; Potency, µM (series often up to 46.1 µM), usual class: cytotoxic; actives 3.4% (n = 400,000); further: potency means the concentration at half of the fitted maximal effect; on the % scale 0 is the no-effect control and ±100 the full control effect; nearly all actives have a fitted effect of over 60% in size
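Drug-selected KB-V1 cells, grown in DMEM lacking phenol red with 10% FBS, receive compound titrations; after three days at 37 degrees C, surviving cell ATP is quantified by CellTiter-Glo luminescence and responses normalized and curve-fitted.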
D3 antag: antagonists of human D3 dopamine receptor. P35462. D3R cells, DiscoveRx beta-arrestin luminescence, antagonist mode; stronger effect = lower value. max response, negative = inhibition, %. actives 2.5% (n = 360,000); in the data active means max response below about -50%; inconclusive means no clear call, values can overlap the other calls; further: on the % scale 0 is the no-effect control and ±100 the full control effect
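Cells plated overnight at 1500 cells/well, then exposed to library compounds with dopamine controls for 90 minutes at 37 degrees C. DiscoveRx reagent added for 30–60 minutes at room temperature; luminescence read, quantitative HTS format.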
Starred values were filed as active, the others as inactive; i = inactive; u = inconclusive; x = not tested or not shown; [ ] = another dose, or the depositor's remark. A selection: hits, their analogues and other compounds. The true share with any hit is near 8.9%. Unless noted, the call rests on the fitted dose curve; in most records, active means well fitted curve in the direction sought with a large enough effect; inconclusive means small, poorly fitted or top-dose-only effect, or another doubt; inactive means no such curve, though single readings can be large; an effect the other way counts as inactive or inconclusive.

SMILES | SW480 rereplic | KB-3-1 cytotox | D3 ag | MCF10A rerep | KB-V1 MDR tox | D3 antag
CN1/C(=C\C=C2/SC(=S)N(CC(=O)O)C2=O)C(C)(C)c2ccccc21 | 3% | i | -16 | -8% | i | -79*
COc1ccc(C(=O)Nc2ccc(Cl)cn2)cc1Cl | u | i | -18 | 18µM* | i | 10
c1ccc(CNc2c(-c3cccc(SC4CCCCC4)c3)nc3ccccn23)cc1 | 6.5µM* | i | 43* | 18µM* | i | 90
CCn1c(CCC(=O)Nc2cc(F)ccc2C)nc2cc(S(=O)(=O)N(C)C)ccc21 | 6% | i | 12 | 2% | i | -8
CCOc1ccc(-c2cc3cc(OC)c(OC)cc3c(C)n2)cc1 | 2% | i | -6 | -14% | i | -2
CN1CCN(c2nc(-c3ccncc3)nc3ccccc23)CC1 | u | i | -1 | u | u | 75
NC(=S)N/N=C/c1ccc(-c2cc(Cl)cc(Cl)c2)o1 | -3% | i | -3 | 13µM* | u | -17
CCOc1ccc(S(=O)(=O)N(CC)CC)cc1NC(=O)CSCc1c(C)noc1C | 4% | i | -5 | -1% | 7.3µM* | 15
CN(Cc1ccccc1)C(=O)c1[nH]cnc1C(=O)Nc1ccc(Cl)cc1 | 0% | u | 2 | -5% | u | -5
COc1ccc(NC(=O)CSc2nc(O)c(C/C=C/c3ccccc3)c(=O)[nH]2)cc1 | x | i | -14 | x | i | x
COc1cccc(-c2cc(C(F)(F)F)nc(NCc3ccco3)n2)c1 | 26% | i | 2 | u | u | 15
Cc1ccccc1NC(=S)C1=C(O)c2sccc2N(C)S1(=O)=O | -11% | i | 4 | 2% | i | -88*
O=C(Nc1ccccc1)N1CCCC(c2nc(-c3ccc(F)cc3)no2)C1 (stereo not drawn) | 2% | i | 6 | 1% | u | 47
Cc1ccc(S(=O)(=O)NNC(=O)c2c(O)c3ccccc3[nH]c2=O)cc1 | u | i | -3 | 5.8µM* | 2.6µM* | -6
CC1CCN(CCCCOc2ccc(Cl)cc2)CC1 | 10% | i | -13 | u | i | -24
CC(=O)N1c2ccc(S(=O)(=O)NCC3CCC(C(=O)Nc4ccc(C)cc4)CC3)cc2CC1C (stereo not drawn) | x | x | 11 | x | x | x
CC(O)CN=c1cc(-c2ccccc2)oc2ccc(Cl)cc12 (stereo not drawn) | 25% | 21µM* | -8 | u | u | 0
CCCCc1ccc(Nc2nc(CCC)cc(=O)[nH]2)cc1 | u | u | 4 | 5.8µM* | u | 12
Cc1cc(C)cc(Nc2cc(C(=O)NCCCN(Cc3ccccc3)C(C)C)c3ccccc3n2)c1 | x | u | -12 | x | u | x
COc1ccc(CNC(=O)C(=O)Nc2c3c(nn2-c2ccccc2)CSC3)cc1 | x | u | -2 | x | i | x
COc1cc2nc(/C=C/c3ccc(N(C)C)cc3)sc2cc1SC | 21µM* | i | 23 | 3.3µM* | i | 66
Cc1ccc(S(=O)(=O)N2CCCCC2CCNC(=O)C(=O)NCc2ccccc2)cc1 (stereo not drawn) | 6.5µM* | 3.7µM* | -20 | u | 4.1µM* | u
O=c1[nH][nH]c(C(F)(F)F)c1C=Nc1ccccc1 | -16% | i | -4 | 9% | i | -54*
CCOc1ccc(S(=O)(=O)c2c(C(=O)c3ccc(C)cc3)cnc3cc4c(cc23)OCCO4)cc1 | 0% | i | 1 | 3% | i | -1
O=P(O)(O)c1cc(-c2ccccc2)oc1-c1ccccc1 | -5% | i | 10 | 3% | i | 8
SMILES | SW480 rereplic | KB-3-1 cytotox | D3 ag | MCF10A rerep | KB-V1 MDR tox | D3 antag
O=C(NNc1nc(-c2ccc(Cl)cc2)cs1)c1ccco1 | u | u | 3 | u | 21µM* | 0
Cc1nn(C)c(C)c1S(=O)(=O)N(CC(=O)NC1CCCCCC1)c1ccc(C(C)C)cc1 | -2% | i | -2 | 12µM* | i | 0
Cc1ccc(-n2c(C3CC3c3ccc(Cl)cc3)n[nH]c2=S)cc1 (stereo not drawn) | u | i | 2 | u | 21µM* | -61*
O=C(N/N=C/c1coc2ccc(Cl)cc2c1=O)c1cc(O)cc(O)c1 | -1% | i | -2 | 7% | i | 8
Cc1nnc(N2C(=O)C(O)=C(C(=O)c3ccco3)C2c2ccc(C(C)(C)C)cc2)s1 (stereo not drawn) | -7% | i | -18 | u | i | -83*
CC(=O)Nc1nnc(CSCc2ccc(F)cc2)s1 | 19% | i | 3 | 4% | i | -51*
C[N+]1(CC(=O)c2ccc(Cl)cc2)CCOCC1 | x | i | x | x | i | x
CCCCn1c(N)c(N(CC(C)C)C(=O)c2ccc(-c3ccc(Cl)cc3)o2)c(=O)[nH]c1=O | -8% | u | -4 | 23µM* | u | 3
COc1ccc2c(c1)c1c(c(=O)n(CCc3ccccc3)c(=O)n1Cc1ccccc1)n2C | x | i | 3 | x | i | x
Cc1ccc2oc(C(=O)Nc3ccc(S(=O)(=O)N4CCCCC4C)cc3)cc(=O)c2c1 (stereo not drawn) | x | i | 0 | x | i | x
Cc1ccc(CNC(=O)c2ccc3c(c2)N(Cc2ccccc2Cl)C(=O)CS3)cc1 | x | i | 2 | x | i | x
O=C(Nc1nc(-c2cccc([N+](=O)[O-])c2)cs1)C(c1ccccc1)c1ccccc1 | 2%[9.22 µM] | u | -3 | u | u | -53*
COc1ccc(N2CCN(C(=O)c3cc(-c4ccc(C)c(F)c4)on3)CC2)cc1 | x | i | 2 | x | i | x
CCOC(=O)c1c2c(n(Cc3ccccc3)c1C)C(=O)C(=O)c1ccccc1-2 | 4.1µM* | 2.9µM* | 4 | 3.3µM* | 3.3µM* | 21
COCCCNc1c2c3c(cccc3[nH]c1=O)C(=O)c1ccccc1-2 | 18µM* | 5.8µM* | 0 | 15µM* | 2.1µM* | 27
COc1ccc(C2C(C#N)=C(N)Oc3cc(N)ccc32)cc1 (stereo not drawn) | -9% | i | 1 | 14% | i | 9
COc1ccc(C2=NOC(C(=O)NCc3ccco3)C2)cc1 (stereo not drawn) | 18µM* | 13µM* | 6 | 6.5µM* | 7.3µM* | 3
Cc1cccc(OCCCC(=O)NNC(=O)CCN2CCN(c3ccccc3)CC2)c1 | -4% | i | 5 | -1% | i | -8
COc1ccc(C(=O)CC(C(=O)O)c2ccc(OC)c(OC)c2)cc1OC (stereo not drawn) | x | i | -1 | x | i | 7
CCNC(=S)NC1CC2CCC(C1)N2Cc1ccccc1 (stereo not drawn) | 0% | i | -32 | -5% | i | -76*
CCN(CC)CCOCCOC(=O)C(CC)(CC)c1ccccc1 (tested in a mixture with another compound) | 1% | x | x | 30µM* | x | x
CN(CCNC(=O)c1cc2c(=O)n(C)c3ccccc3c2n1C)Cc1ccccc1 | 3% | u | -10 | 21µM* | i | -25
Cc1ccc(S(=O)(=O)/C(=C/Cl)NC(=O)c2ccccc2)cc1 | 13µM* | 13µM* | 1 | 4.1µM* | i | -14
CCCCOc1ccccc1C1C(C(=O)OC)=CN(CC)C=C1C(=O)OC | 12µM* | i | 1 | u | i | 12
